Measured values from PubChem BioAssay AID1159580 (chemical genetic matrix, 2015).
Among all 5,500 compounds or so, about 2,000 (36%) were called active. Another 18% or so got no clear call; they are omitted. Rule as the data show it: active = normalized growth mostly below about 0.91 (no sharp cut-off); inconclusive = no clear call, values can overlap the other calls; inactive = mostly above about 0.92. This is one part of the list.

Assay: chemical genetic growth profiling, strain panel (AID 1159580);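 also: tested at 20 µM; growth read once vehicle control cultures reached saturation at 30 °C; 1 = growth at the plate median or of vehicle wells; lower values mean less growth of the strain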
Conditions: S. cerevisiae deletion strains, growth OD

Measured: normalized growth

CC12CCC(OC(=O)c3ccccc3)CC1CCc1ccccc12 (configuration not stated)
active: locus YEL061C, strain CIN8 (second series), stronger effect = lower value 0.841 | locus YER016W, strain bim1, stronger effect = lower value 0.907
inactive: locus YAL021C, strain ccr4, stronger effect = lower value 0.986 | locus YAL026C, strain drs2, stronger effect = lower value 0.99 | locus YAL030W, strain snc1, stronger effect = lower value 0.999 | locus YBL061C, strain skt5, stronger effect = lower value 0.995 | locus YBR009C, strain hhf1, stronger effect = lower value 1 | locus YBR023C, strain chs3, stronger effect = lower value 0.995 | locus YBR171W, strain sec66, stronger effect = lower value 0.968 | locus YBR231C, strain swc5, stronger effect = lower value 0.939 | locus YBR279W, strain paf1, stronger effect = lower value 1.01 | locus YCL011C, strain gbp2, stronger effect = lower value 1 | locus YCL016C, strain dcc1, stronger effect = lower value 0.991 | locus YCL061C, strain MRC1, stronger effect = lower value 0.998 | locus YCL069W, strain vba3, stronger effect = lower value 0.996 | locus YCR088W, strain abp1, stronger effect = lower value 0.984 | locus YDL005C, strain med2, stronger effect = lower value 0.987 | locus YDL040C, strain nat1, stronger effect = lower value 0.979 | locus YDR001C, strain nth1, stronger effect = lower value 0.985 | locus YDR069C, strain doa4, stronger effect = lower value 0.98 | locus YDR137W, strain rgp1, stronger effect = lower value 0.964 | locus YDR159W, strain sac3, stronger effect = lower value 0.99 | locus YDR195W, strain ref2 0.964 | locus YDR297W, strain sur2, stronger effect = lower value 0.995 | locus YDR334W, strain swr1, stronger effect = lower value 0.959 | locus YDR335W, strain msn5, stronger effect = lower value 0.997 | locus YDR392W, strain spt3, stronger effect = lower value 0.866 | locus YEL003W, strain gim4, stronger effect = lower value 0.985 | locus YEL037C, strain rad23, stronger effect = lower value 0.991 | locus YER015W, strain faa2, stronger effect = lower value 0.998 | locus YER111C, strain swi4, stronger effect = lower value 0.988 | locus YER155C, strain BEM2 (second series), stronger effect = lower value 0.967 | locus YFR010W, strain ubp6, stronger effect = lower value 0.992 | locus YGL167C, strain pmr1, stronger effect = lower value 0.981 | locus YGL173C, strain kem1, stronger effect = lower value 0.987 | locus YGL227W, strain vid30, stronger effect = lower value 0.986 | locus YGL240W, strain doc1, stronger effect = lower value 0.952 | locus YGL253W, strain hxk2, stronger effect = lower value 1.01 | locus YHR013C, strain ard1, stronger effect = lower value 0.855 | locus YHR027C, strain rpn1, stronger effect = lower value 0.999 | locus YHR142W, strain chs7, stronger effect = lower value 1.01 | locus YJL092W, strain hpr5, stronger effect = lower value 0.989 | locus YJL095W, strain BCK1 (second series), stronger effect = lower value 1 | locus YJL115W, strain asf1, stronger effect = lower value 0.989 | locus YJL129C, strain trk1, stronger effect = lower value 0.999 | locus YJL154C, strain vps35, stronger effect = lower value 0.992 | locus YJL164C, strain tpk1, stronger effect = lower value 0.989 | locus YJL166W, strain qcr8, stronger effect = lower value 1 | locus YJL187C, strain SWE1, stronger effect = lower value 1 | locus YKL160W, strain elf1, stronger effect = lower value 1 | locus YKR026C, strain gcn3, stronger effect = lower value 0.965 | locus YKR091W, strain srl3, stronger effect = lower value 0.984 | locus YLL001W, strain dnm1, stronger effect = lower value 1.01 | locus YLL026W, stronger effect = lower value 0.993 | locus YLL041C, strain sdh2, stronger effect = lower value 0.994 | locus YLR027C, strain aat2, stronger effect = lower value 1.01 | locus YLR221C, strain rsa3, stronger effect = lower value 1 | locus YLR258W, strain gsy2, stronger effect = lower value 1 | locus YLR262C, strain YPT6 (second series), stronger effect = lower value 1.04 | locus YLR320W, strain mms22, stronger effect = lower value 1 | locus YLR342W, strain FKS1, stronger effect = lower value 0.987 | locus YLR357W, strain rsc2, stronger effect = lower value 0.986 | locus YLR370C, strain arc18, stronger effect = lower value 0.995 | locus YLR384C, strain iki3, stronger effect = lower value 1 | locus YML120C, strain ndi1, stronger effect = lower value 1 | locus YMR058W, strain fet3, stronger effect = lower value 1 | locus YMR125W, strain sto1, stronger effect = lower value 0.975 | locus YMR129W, stronger effect = lower value 0.986 | locus YMR205C, strain PFK2, stronger effect = lower value 1.01 | locus YMR231W, strain pep5, stronger effect = lower value 0.99 | locus YNL071W, strain lat1, stronger effect = lower value 0.992 | locus YNL209W, strain ssb2, stronger effect = lower value 0.997 | locus YNL248C, strain rpa49, stronger effect = lower value 1.01 | locus YNL322C, strain KRE1 (second series), stronger effect = lower value 0.982 | locus YNR049C, strain mso1, stronger effect = lower value 0.994 | locus YOR001W, strain rrp6, stronger effect = lower value 0.999 | locus YOR070C, strain gyp1, stronger effect = lower value 1.01 | locus YOR080W, strain dia2, stronger effect = lower value 0.965 | locus YOR083W, strain WHI5, stronger effect = lower value 0.995 | locus YOR106W, strain vam3, stronger effect = lower value 1.01 | locus YOR265W, strain rbl2, stronger effect = lower value 0.998 | locus YOR270C, strain vph1, stronger effect = lower value 1.06 | locus YOR290C, strain snf2, stronger effect = lower value 0.955 | locus YPL051W, strain arl3, stronger effect = lower value 1 | locus YPL078C, strain atp4, stronger effect = lower value 1.01 | locus YPL106C, strain sse1, stronger effect = lower value 0.992 | locus YPL240C, strain hsp82, stronger effect = lower value 0.988
